# Screening data from PubChem.
# The list is not random: actives were taken first. Their share in the collection is about 21%.
# Pf growth 96h – P. falciparum growth inhibition at 96 hour, primary screen for plastid delayed-death inhibitors | P. falciparum luciferase reporter growth, 96 h | Potency, µM (doses to about 28.7 µM), for the others: at the highest dose activity change, negative = inhibition, hits mostly inhibitors | 320,000 compounds, 6.9% hits | AID 504834; also: potency is read from the fitted curve at half-maximal effect; % is scaled to controls: 0 for no effect and ±100 for the full control effect
#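 Compounds incubated with erythrocytes infected by luciferase-expressing P. falciparum (2% hematocrit, 0.05% parasitemia final) for 96 hours, 37 C in 5% CO2. Growth inhibition scored as decreased luciferase luminescence.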
# HCV inhibitor – inhibitors of hepatitis C virus infection; Huh7.5.1 HCVcc-Cre infection, luciferase reporter, 44 h; AID 651820; Potency, µM (series often up to 41.8 µM), inactives show at the highest dose activity change, negative = inhibition, hits mostly inhibitors; 340,000 compounds, 3.4% hits; also: potency is read from the fitted curve at half-maximal effect; % is scaled to controls: 0 for no effect and ±100 for the full control effect
#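 Whole-lifecycle infectious HCVcc-Cre system; cells 1,000/well, compound then virus (~0.5 moi) added 4 h after plating, 44 h culture. Luciferase read 15 sec following 15 min substrate incubation, room temp.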
# CHX counter – affects cycloheximide protein synthesis inhibition readout, counter-screen; max response, %; 300,000 compounds, 12% hits; cell reporter, cycloheximide protein synthesis inhibition counterscreen; in the data active = max response mostly above about 13%, no sharp cut-off; inactive = mostly below about 14%; also: read at 38.3 µM for the half of the compounds with a filed dose; 0% is about no effect
# Shiga toxin inh – inhibitors of Shiga toxin in Vero cells; Vero cells, Shiga toxin protein synthesis inhibition reporter; inhibition, % at 38.7 µM; 290,000 compounds, 9.2% hits; AID 2315; in the data active = inhibition mostly above about 28%, no sharp cut-off; inactive = mostly below about 43%; also: 0% is about no effect
# AMA1-RON2 inh – disrupts binding of P. falciparum AMA1 to RON2; 360,000 compounds, 0.2% hits; Potency, µM (top dose mostly 58.2 µM), for the others: at the highest dose activity change, negative = inhibition, hits mostly inhibitors; AlphaScreen AMA1-biotinylated RON2 peptide binding;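 also: potency is read from the fitted curve at half-maximal effect; 0% = vehicle wells and -100% = peptide control; nearly all actives have a fitted effect of over 45% in size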
#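 AMA1 (3D7) with his tag at 25 nM final met compounds first, then biotinylated RON2 peptide at 25 nM; detection used donor plus acceptor beads, 10 µg/mL apiece, read by AlphaScreen after 30 min at room temperature.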
# Pf growth 48h – inhibits P. falciparum growth in the first generation, 48 h. P. falciparum luciferase growth in erythrocytes, 48 h. Potency, µM (doses to about 28.7 µM), without a hit: at the top dose activity change, negative = inhibition, most hits filed as inhibitors. 310,000 compounds, 5.9% hits; also: potency is read from the fitted curve at half-maximal effect; % is scaled to controls: 0 for no effect and ±100 for the full control effect
#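 First compound was added to culture medium, then infected red cells at 0.1% parasitemia and 2% hematocrit (final). After incubation at 37 C under 5% CO2, luciferase detection reagent was dispensed and light output recorded.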
# Active calls of the source: *; ? = inconclusive; . = no result shown; ! = repeats disagree; [ ] = dose if it differs, or a comment. Unless noted, calls follow the shape of the dose curve; as a rule, active = well fitted curve in the direction sought with a large enough effect; inconclusive = small, poorly fitted or top-dose-only effect, or another doubt; inactive = no such curve, though single readings can be large; an effect the other way counts as inactive or inconclusive.
SMILES,Pf growth 96h,HCV inhibitor,CHX counter,Shiga toxin inh,AMA1-RON2 inh,Pf growth 48h
O=C(Cc1ccc(Cl)cc1)Nc1nc2ccccc2[nH]1,.,4%,-1,7,10%,15%
COCC1CCCN(Cc2cn(Cc3ccccc3)nc2-c2cc3ccccc3o2)C1 (stereo not drawn),-17%,?,-3,-2,-3%,?
CCNC(=S)N(Cc1ccc2c(c1)OCO2)C1CC(=O)N(c2ccc(F)cc2)C1=O (stereo not drawn),?,5%,0,0,-13%,9.3µM*
Cc1ccc(Cc2nnc3n(-c4cccc(C)c4)nc(C(=O)c4ccccc4)n3c2=O)cc1,3.7µM*,-20%,-4,-4,1%,5.2µM*
CC(=O)C1C(c2ccc(Cl)cc2)c2c(noc2C)CC1(C)O (stereo not drawn),6%,-7%,1,-1,1%,8%
COC(C(=O)Nc1ccc(NC(=O)C(OC)c2ccccc2)cc1)c1ccccc1 (stereo not drawn),-34%,-6%,9,10,0%,12%
COc1ccc(-n2c(-c3ccc(Br)cc3)n[nH]c2=S)cc1,-12%,0%,-2,.,48%,-16%
CCCc1nc(SCC(=O)Nc2cc(C)on2)c2ccccc2n1,2.1µM*,?,6,-18,-13%,-23%
C#CCOCCOCCOCCNc1nc(N2CCN(C(=O)Cn3cc(CCCN=C(N)N)nn3)CC2)nc(N2CCN(C(=O)[C@H]([C@@H](C)O)n3cc(CCCCN)nn3)CC2)n1,10µM*,14%,.,.,-7%,0%
COC(=O)[C@]1(Cc2ccccc2)N[C@H](CN(C)C(=O)Nc2ccc(C(F)(F)F)cc2)[C@@H]2C(=O)N(C)C(=O)[C@@H]21,.,?,.,.,5%,.
CCOC(=O)CSc1nnc(-c2ccc3ncccc3c2)n1C,-18%,10%,-1,10,4%,12µM*
Cc1ccc2c(c1)S(=O)(=O)N(C)C(c1ccccc1)=C2,.,-17%,.,.,9%,.
C[C@@H]1CN([C@@H](C)CO)C(=O)CCCn2nncc2CO[C@H]1CN(C)Cc1ccc2cccnc2c1,.,.,.,.,1%,.
COc1ccc(CCNc2ncnc3c2[nH]c2cc(OC)c(OC)cc23)cc1OC,1.9µM*,-56%,-1,-8,?,?
Nc1nnnn1CC(=O)N/N=C/c1ccccn1,-1%,17%,1,-8,107%,13%
CCOC(=O)c1sc(NC(=S)NC(=O)C2CCCC2)cc1C,9.3µM*,?,11,10*,-5%,?
CCOC(=O)c1ccc2nc(C(F)(F)F)[nH]c(=O)c2c1,?,-8%,-4,-13,10%,?
COc1cccc(-c2noc(-c3ccc(Cl)nc3)n2)c1,108%,17%,30*,83*,-13%,0%
COc1cc2nc(C3CCC3)nc(N3CCN(c4ccccn4)CC3)c2cc1OC,?,?,-4,15,-22%,?
CCC(C(=O)O)n1nnc(-c2ccc(OCc3ccccc3)c(OC)c2)n1 (stereo not drawn),4.7µM*,.,-3,-4,.,1%
N#Cc1c(-c2ccc3c(c2)OCO3)csc1N,34%,8.9µM*,28*,83*,-15%,54%
Cc1onc(-c2ccccc2Cl)c1C(=O)Nc1ccccc1O,-18%,-3%,-1,14,-13%,-28%
CCOC(=O)c1c[nH]n(-c2ccc(C)cc2)c1=O,-13%,3%,21*,48*,-2%,-3%[5.75 µM]
Cc1ccc(C2=NS(=O)(=O)N(C)C(C(=O)NC3CCCCC3)=C2)cc1,1%,-29%,4,5,-9%,32%
COc1cc(-c2nc(CCNC(=O)c3ccco3)cs2)cc(OC)c1OC,10µM*,-18%,1,9,17%,?
SMILES,Pf growth 96h,HCV inhibitor,CHX counter,Shiga toxin inh,AMA1-RON2 inh,Pf growth 48h
O=C(NCc1cccs1)c1ccc([N+](=O)[O-])cc1Cl,45%,-1%,11*,24,-6%,30%
c1ccc2cc(OCCOCCOc3ccc4ccccc4c3)ccc2c1,10%,-14%,2,-4,1%,37%
COc1ccc(N=Nc2c(N)n[nH]c2N)cc1,112%,-10%,27*,45*,29%,53%
C/C(=N\NC(=O)c1nn(C)c(C)c1Br)c1ccc(NC(=O)c2ccoc2C)cc1,-3%,?,91*,93*,0%,49%
COc1ccc(C2=NN(CN3C(=O)C(=O)c4ccccc43)C(c3ccc(Br)cc3)C2)cc1 (stereo not drawn),11%,10µM*,32*,46,-7%,.
NS(=O)(=O)c1ccc(CCNc2ccc(C(F)(F)F)cn2)cc1,31%,15%,-4,-5,-2%,25%
C=CCN1[C@@H](Cc2ccccc2)COCCS1(=O)=O,.,8%,.,.,-8%,.
O=C(CN1CCOCCOCCOCCOCC1)Nc1ccccc1,350%,3%,26*,48*,0%,28%
COc1ccc(-c2cn(Cc3ccc(C)cc3)nn2)cc1,0%,-24%,55*,79*,22%,91%
O=C(C1=C(O)C(=O)N(CCCn2ccnc2)C1c1cccc(Br)c1)c1ccco1 (stereo not drawn),15%,24%,11,-14,-8%,-24%
CC(C(=O)NC1CCCC1)N(C(=O)c1ccc(-c2ccccc2)[nH]1)c1ccccc1F (stereo not drawn),?,-49%,-1,1,-28%,13µM*
COc1cc2c(cc1OC)CN(c1ccc(C(F)(F)F)cn1)CC2,38%,?,21*,53*,-11%,19%
CCOc1ccc(OCC)c(S(=O)(=O)NCCOC23CC4CC(CC(C4)C2)C3)c1,9%,10µM*,-3,-4,13%,?
COc1cccc(CN(Cc2ccco2)S(=O)(=O)c2ccc(S(=O)(=O)NCc3ccccc3)cc2)c1OC,12%,11µM*,13,11,-7%,13µM*
COc1ccc(C2=NN(C(=O)/C=C/c3ccccc3)C(c3ccccc3)C2)c(OC(C)=O)c1 (stereo not drawn),?,?,5,-3,-19%,13µM*
CC1(C(=O)NS(=O)(=O)c2ccc(Cl)s2)CCN1C(=O)c1ccc(C2CCCCC2)cc1 (stereo not drawn),.,.,.,.,-5%,.
CS(=O)(=O)Cc1cccc(C(=O)NC2CCSc3ccccc32)c1 (stereo not drawn),75%,8%,10,17,-11%,6%
CCC(=O)N1CCc2cc(S(=O)(=O)NCCC(=O)Nc3ccc(OC)cc3)ccc21,4%,9%,-1,-4,-1%,5%
O=S(=O)(c1ccc2ccccc2c1)n1cccn1,8%,10%,1,-8,-17%,59%
COc1cc(OC)cc(C(=O)Nc2ccc(CN3CCCCC3)cc2)c1,53%,-6%,-2,11,-1%,?
CN(C)S(=O)(=O)c1ccc(S(=O)(=O)NCc2ccc3c(c2)OCO3)cc1,0%,-3%,-3,6,-20%,2%
CCN1C(=O)[C@H]2[C@@H](c3ccc(C(F)(F)F)cc3)N[C@]3(CCCN(Cc4cccn4C)C3=O)[C@H]2C1=O,.,.,.,.,-15%,.
O=C(Cc1noc2ccccc12)NNC(=S)Nc1ccc(Cl)cc1,9%,19%,-8,-11,36%,4%
NC(=O)COC(=O)c1ccccc1Nc1ccc(SC(F)F)cc1,59%,27%,14*,40,-10%,19%
